The full ranking holds about 1,900 compounds; the median of “excess over highest single agent (ExcessHSA) synergy score, 6x6 matrix” is about -83, and the lowest 2% start at about -370. The sample as a whole holds a higher share of the lowest values than the screen did.
tested on: NCI-H446; experiment: excess over highest single agent (ExcessHSA) synergy score, 6x6 matrix; higher = less synergy (more negative = stronger synergy); conditions: 72 h; CellTiter-Glo viability

SMILES	excess over highest single agent
COCC1OC(=O)c2coc3c2C1(C)C1=C(C3=O)C2CCC(O)C2(C)CC1OC(C)=O (configuration not stated) + Cc1sc2c(c1C)C(c1ccc(Cl)cc1)=N[C@@H](CC(=O)OC(C)(C)C)c1nnc(C)n1-2 [NCGC00250412-19]	-423
COc1cc2ncnc(Nc3cc(Br)c(O)c(Br)c3)c2cc1OC + Cc1sc2c(c1C)C(c1ccc(Cl)cc1)=N[C@@H](CC(=O)OC(C)(C)C)c1nnc(C)n1-2 [NCGC00250412-19]	-207
CN1CCN(Cc2ccc(NC(=O)Nc3ccc(Oc4cc(NC(=O)C5CC5)ncn4)cc3)cc2C(F)(F)F)CC1 + Cc1sc2c(c1C)C(c1ccc(Cl)cc1)=N[C@@H](CC(=O)OC(C)(C)C)c1nnc(C)n1-2 [NCGC00250412-19]	-34.2
CCN1CCC(n2cc(CNc3cc(Cl)c4ncc(C#N)c(Nc5ccc(F)c(Cl)c5)c4c3)nn2)CC1 + Cc1sc2c(c1C)C(c1ccc(Cl)cc1)=N[C@@H](CC(=O)OC(C)(C)C)c1nnc(C)n1-2 [NCGC00250412-19]	44.4
CCC(=O)N[C@H]1CC[C@H](C(=O)N(C)c2ccc(-c3nc4ccccc4o3)cc2)C1 + Cc1sc2c(c1C)C(c1ccc(Cl)cc1)=N[C@@H](CC(=O)OC(C)(C)C)c1nnc(C)n1-2 [NCGC00250412-19]	-57
Cc1cc(CN2CCN(c3c(Br)cnc4nc(-c5ccc(N6CCN(C)CC6)cc5)[nH]c34)CC2)no1 + Cc1sc2c(c1C)C(c1ccc(Cl)cc1)=N[C@@H](CC(=O)OC(C)(C)C)c1nnc(C)n1-2 [NCGC00250412-19]	-107
COc1cc2c(cc1OC)CN(CCc1ccc(NC(=O)c3cc(OC)c(OC)cc3NC(=O)c3cnc4ccccc4c3)cc1)CC2 + Cc1sc2c(c1C)C(c1ccc(Cl)cc1)=N[C@@H](CC(=O)OC(C)(C)C)c1nnc(C)n1-2 [NCGC00250412-19]	50.9
O=C(O)[C@H]1O[C@@H](Oc2cc3oc(-c4ccccc4)cc(=O)c3c(O)c2O)[C@H](O)[C@@H](O)[C@@H]1O + Cc1sc2c(c1C)C(c1ccc(Cl)cc1)=N[C@@H](CC(=O)OC(C)(C)C)c1nnc(C)n1-2 [NCGC00250412-19]	-92.6
CCc1c2c(nc3ccc(OC(=O)N4CCC(N5CCCCC5)CC4)cc13)-c1cc3c(c(=O)n1C2)COC(=O)[C@]3(O)CC + Cc1sc2c(c1C)C(c1ccc(Cl)cc1)=N[C@@H](CC(=O)OC(C)(C)C)c1nnc(C)n1-2 [NCGC00250412-19]	-249
Cc1cccc(-c2[nH]c(C(C)(C)C)nc2-c2ccc3c(c2)OCO3)n1 + Cc1sc2c(c1C)C(c1ccc(Cl)cc1)=N[C@@H](CC(=O)OC(C)(C)C)c1nnc(C)n1-2 [NCGC00250412-19]	-84.7
CC(C)c1cc(C(=O)N2Cc3ccc(CN4CCN(C)CC4)cc3C2)c(O)cc1O + Cc1sc2c(c1C)C(c1ccc(Cl)cc1)=N[C@@H](CC(=O)OC(C)(C)C)c1nnc(C)n1-2 [NCGC00250412-19]	-247
CC/C=C\CC1C(=O)CCC1CC(=O)OC (configuration not stated) + Cc1sc2c(c1C)C(c1ccc(Cl)cc1)=N[C@@H](CC(=O)OC(C)(C)C)c1nnc(C)n1-2 [NCGC00250412-19]	223
CC(=O)N(C)C1(c2ccccc2)CCN(CCC[C@]2(c3ccc(Cl)c(Cl)c3)CCCN(C(=O)c3ccccc3)C2)CC1 + Cc1sc2c(c1C)C(c1ccc(Cl)cc1)=N[C@@H](CC(=O)OC(C)(C)C)c1nnc(C)n1-2 [NCGC00250412-19]	-142
CC[C@@]1(O)C(=O)OCc2c1cc1n(c2=O)Cc2cc3cc(O)ccc3nc2-1 + Cc1sc2c(c1C)C(c1ccc(Cl)cc1)=N[C@@H](CC(=O)OC(C)(C)C)c1nnc(C)n1-2 [NCGC00250412-19]	-416
CCNC(=O)c1noc(-c2cc(C(C)C)c(O)cc2O)c1-c1ccc(CN2CCOCC2)cc1 + Cc1sc2c(c1C)C(c1ccc(Cl)cc1)=N[C@@H](CC(=O)OC(C)(C)C)c1nnc(C)n1-2 [NCGC00250412-19]	-382
Cc1cccc(Nc2nc(N[C@@H]3CCCC[C@@H]3N)ncc2C(N)=O)c1 + Cc1sc2c(c1C)C(c1ccc(Cl)cc1)=N[C@@H](CC(=O)OC(C)(C)C)c1nnc(C)n1-2 [NCGC00250412-19]	-24
OC1CCC(Nc2ncc3nc(Nc4c(F)cc(F)cc4F)n([C@@H]4CCOC4)c3n2)CC1 (some centres not stated) + Cc1sc2c(c1C)C(c1ccc(Cl)cc1)=N[C@@H](CC(=O)OC(C)(C)C)c1nnc(C)n1-2 [NCGC00250412-19]	17.3
CC[C@@]1(O)C(=O)OCc2c1cc1n(c2=O)Cc2cc3ccccc3nc2-1 + Cc1sc2c(c1C)C(c1ccc(Cl)cc1)=N[C@@H](CC(=O)OC(C)(C)C)c1nnc(C)n1-2 [NCGC00250412-19]	-249
C=C1/C(=C\C=C2/CCC[C@]3(C)[C@@H]([C@H](C)/C=C/C=C/C(O)(CC)CC)CC[C@@H]23)C[C@@H](O)C[C@@H]1O + Cc1sc2c(c1C)C(c1ccc(Cl)cc1)=N[C@@H](CC(=O)OC(C)(C)C)c1nnc(C)n1-2 [NCGC00250412-19]	84.4

SMILES	excess over highest single agent
COC[C@H]1OC(=O)c2coc3c2[C@@]1(C)C1=C(C3=O)[C@@H]2CCC(=O)[C@@]2(C)C[C@H]1OC(C)=O + Cc1sc2c(c1C)C(c1ccc(Cl)cc1)=N[C@@H](CC(=O)OC(C)(C)C)c1nnc(C)n1-2 [NCGC00250412-19]	-484
CC(C)(C)OC(=O)Nc1ccc(-c2cc(C(=O)NCCCCCCC(=O)NO)no2)cc1 + Cc1sc2c(c1C)C(c1ccc(Cl)cc1)=N[C@@H](CC(=O)OC(C)(C)C)c1nnc(C)n1-2 [NCGC00250412-19]	-161
CN(C)c1ccc(-c2nc3ncc(Cl)c(N4CCN(CC(=O)Nc5nccs5)CC4)c3[nH]2)cc1 + Cc1sc2c(c1C)C(c1ccc(Cl)cc1)=N[C@@H](CC(=O)OC(C)(C)C)c1nnc(C)n1-2 [NCGC00250412-19]	-382
Cc1ccc2c(c1)c1c(n2CCc2ccc(C)nc2)CCN(C)C1 + Cc1sc2c(c1C)C(c1ccc(Cl)cc1)=N[C@@H](CC(=O)OC(C)(C)C)c1nnc(C)n1-2 [NCGC00250412-19]	-121
CCOC(CN1C(=O)[C@](CC(=O)Nc2ccc(C)cc2)(NC(=O)Nc2ccc(C)cc2)c2ccccc21)OCC + Cc1sc2c(c1C)C(c1ccc(Cl)cc1)=N[C@@H](CC(=O)OC(C)(C)C)c1nnc(C)n1-2 [NCGC00250412-19]	-94.2
CC[C@@]1(O)C(=O)OCc2c1cc1n(c2=O)Cc2cc3c(CN(C)C)c(O)ccc3nc2-1 + Cc1sc2c(c1C)C(c1ccc(Cl)cc1)=N[C@@H](CC(=O)OC(C)(C)C)c1nnc(C)n1-2 [NCGC00250412-19]	-475
NC(=O)Nc1cc(-c2ccc(CN3CCOCC3)cc2)sc1C(N)=O + Cc1sc2c(c1C)C(c1ccc(Cl)cc1)=N[C@@H](CC(=O)OC(C)(C)C)c1nnc(C)n1-2 [NCGC00250412-19]	-229
COc1ccc2c(c1OC)CN1CCc3cc4c(cc3C1C2)OCO4 (configuration not stated) + Cc1sc2c(c1C)C(c1ccc(Cl)cc1)=N[C@@H](CC(=O)OC(C)(C)C)c1nnc(C)n1-2 [NCGC00250412-19]	-109
CC(C)[C@H](C(=O)Nc1ccc(C(=O)NO)cc1)c1ccccc1 + Cc1sc2c(c1C)C(c1ccc(Cl)cc1)=N[C@@H](CC(=O)OC(C)(C)C)c1nnc(C)n1-2 [NCGC00250412-19]	-112
Cn1cnc(-c2cc3nccc(Oc4ccc(NC(=S)NC(=O)Cc5ccccc5)cc4F)c3s2)c1 + Cc1sc2c(c1C)C(c1ccc(Cl)cc1)=N[C@@H](CC(=O)OC(C)(C)C)c1nnc(C)n1-2 [NCGC00250412-19]	-36.3
CCc1c2c(nc3ccc(O)cc13)-c1cc3c(c(=O)n1C2)COC(=O)[C@]3(O)CC + Cc1sc2c(c1C)C(c1ccc(Cl)cc1)=N[C@@H](CC(=O)OC(C)(C)C)c1nnc(C)n1-2 [NCGC00250412-19]	-327
C#Cc1cccc(Nc2ncnc3cc(OCCOC)c(OCCO)cc23)c1 + Cc1sc2c(c1C)C(c1ccc(Cl)cc1)=N[C@@H](CC(=O)OC(C)(C)C)c1nnc(C)n1-2 [NCGC00250412-19]	-46.8
CN(C1CCc2c(c3ccccc3n2CC(=O)O)C1)S(=O)(=O)c1ccc(F)cc1 (configuration not stated) + Cc1sc2c(c1C)C(c1ccc(Cl)cc1)=N[C@@H](CC(=O)OC(C)(C)C)c1nnc(C)n1-2 [NCGC00250412-19]	-115
O=C(N[C@@H](COc1ccc2[nH]c(=O)[nH]c2c1)c1ccccc1)c1cccn(Cc2ccc(F)c(F)c2)c1=O + Cc1sc2c(c1C)C(c1ccc(Cl)cc1)=N[C@@H](CC(=O)OC(C)(C)C)c1nnc(C)n1-2 [NCGC00250412-19]	-158
COc1ccc2cc1Oc1ccc(cc1)C[C@H]1c3cc(c(OC)cc3CCN1C)Oc1c(OC)c(OC)cc3c1[C@H](C2)N(C)CC3 + Cc1sc2c(c1C)C(c1ccc(Cl)cc1)=N[C@@H](CC(=O)OC(C)(C)C)c1nnc(C)n1-2 [NCGC00250412-19]	-432
CC(C)(O)CC(=O)NCCn1ccc2ncnc(Nc3ccc(Oc4cccc(C(F)(F)F)c4)c(Cl)c3)c21 + Cc1sc2c(c1C)C(c1ccc(Cl)cc1)=N[C@@H](CC(=O)OC(C)(C)C)c1nnc(C)n1-2 [NCGC00250412-19]	16.5
COc1cc2c(cc1OC)[C@@H]1Cc3ccc(OC)c(OC)c3CN1CC2 + Cc1sc2c(c1C)C(c1ccc(Cl)cc1)=N[C@@H](CC(=O)OC(C)(C)C)c1nnc(C)n1-2 [NCGC00250412-19]	-95.9
CC[C@H](CC#N)OC(=O)N[C@@H](C)c1cccc(NC(=O)Nc2ccc(-c3cnco3)c(OC)c2)c1 + Cc1sc2c(c1C)C(c1ccc(Cl)cc1)=N[C@@H](CC(=O)OC(C)(C)C)c1nnc(C)n1-2 [NCGC00250412-19]	-174
